Experiment in all cases: NCI-60 one-dose screen, 48 h (100 = growth as untreated, 0 = no growth, -100 = all killed)
What all share (settings): 10 µM unless noted

Test [1] concerns DU-145 prostate.
Test [2] deals with K-562 leukemia.
Test [3] relates to MALME-3M melanoma.
The test system of test [4] is MDA-MB-231 breast.
The test system of test [5] is RXF 393 renal.
The test system of test [6] is SF-268 CNS.
The test system of test [7] is SF-295 CNS.
Test [8] deals with SF-539 CNS.
For test [9], the system named is UACC-257 melanoma.
Test [10] deals with M14 melanoma.
In test [11] the test system is HCT-15 colon.
The subject of test [12] is HT29 colon.
For test [13], the system named is SNB-19 CNS.
Test [14] has as its system U251 CNS.
Test [15] has as its system PC-3 prostate.
Test [16] concerns SK-MEL-5 melanoma.
Test [17] relates to UACC-62 melanoma.
In test [18] the test system is LOX IMVI melanoma.
The test system of test [19] is SK-MEL-28 melanoma.
For test [20], the system named is SNB-75 CNS.

The panel holds about 83,000 compounds, 20% with a hit somewhere; the sample as a whole holds those more often.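 Activity criterion: percent growth below 10, measured after cells in 96-well plates were exposed to a single compound concentration for 48 hours.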 Unmarked numbers belong to inactive results. The source made the active and inactive calls.

With `NS(=O)(=O)c1cc(Br)c2c(c1)S(=O)(=O)NCN2`, the growth in test [1] is 108%; in test [2], 80.6%; in test [3], 121%; in test [4], 118%; in test [5], 174%; in test [6] it was 103%. Moreover, the growth in test [7] was 104%; in [8], 101%; in [9], 94.5%; in test [10] it was 109%; in test [11], 112%; in [12], 103%. The growth was 112% in test [13]; 107% in test [14]; 105% in test [15]; 111% in test [16]; 111% in [17]; 113% in [18]. The growth in [19] is 110%.

In the case of `COc1ccc(/C=C(\C#N)c2cc3ccccc3n2C)cc1`, the growth in [1] is 2.99% (active); in test [2], 7.26% (active); in test [3], 60.8%; in test [4], 31%; in [5], -6.28% (active); in test [6] it was 47.5%. Also, the growth in test [7] was 9.9% (active); in test [8] it was -15.9% (active); in [9], 72.6%; in test [10], 6.61% (active); in test [11] it was 23.9%; in test [20], 1.11% (active). The growth in test [13] is 32.8%; in [14], 15.9%; in test [15], 38.8%; in test [16] it was 23.2%; in test [17] it was 38.3%; in test [18], 39.4%. In addition, the growth in test [19] was 62.1%.

For the compound `COc1ccc(-c2csc3c2-n2cccc2C3=O)cc1O`, the growth in test [1] was -23.5% (active); in test [2] it was 5.65% (active); in test [3], 66.2%; in test [4], 13.2%; in [5], 31.3%; in test [6], 13%. Further, the growth in [7] is -31.7% (active); in test [8], 15.6%; in test [9] it was 43.8%; in test [10], -18.5% (active); in [11], 17.4%; in test [20], 46.5%. The growth in [13] was 41.4%; in test [14] it was 4.86% (active); in test [15], 17.2%; in [17], 29.4%; in test [18], 22.5%; in test [19], 61.5%.

Consider `CCCCCCCC/C=C\CCCCCCCCOc1cccc(CC(=O)NCC[N+]2(C)CCOCC2)c1`, for which the growth in [1] is 93.6%; in test [2], 73.4%; in [3] it was 93.3%; in test [4] it was 87.2%; in [5] it was 6.07% (active); in test [6], 70.2%. In addition, the growth in test [7] was 89.1%; in test [8] it was 96.2%; in test [9], 93.6%; in test [10], 87%; in test [11] it was 96.7%; in [12], 53.5%. Further, the growth in test [13] is 72.3%; in [15], 33.3%; in [16], 99.8%; in test [17], 80.2%; in test [18], 91.3%; in test [19], 102%.

`COC(=O)c1c2c(c(C)[n+]([O-])c1C)C(=O)C=C(NCc1ccc(F)c(Cl)c1)C2=O`: the growth in test [1] was -99% (active); in test [2] it was -7.41% (active); in test [3], -98.3% (active); in test [4] it was -25.6% (active); in test [5], -41.1% (active); in [6], -9.98% (active). For the same compound, the growth was -97.5% (active) in test [7]; -89.7% (active) in test [8]; -82.8% (active) in test [9]; -88.4% (active) in [10]; -70.4% (active) in test [11]; 3.68% (active) in test [12]. Besides, the growth in [13] was -48.5% (active); in [14], -21.7% (active); in [15] it was -1.13% (active); in test [16], -97.7% (active); in test [17] it was -70.8% (active); in test [18] it was -64.5% (active). For the same compound, the growth in test [19] was -11.8% (active).

For the compound `C=C(C)CCCC(C)CC#N` (stereo not drawn), the growth in test [1] is 105%; in [2], 105%; in test [3], 88%; in test [4] it was 115%; in test [5], 105%; in test [6] it was 94.6%. Further, the growth in test [7] was 94.3%; in [8], 95.6%; in [9] it was 104%; in [10], 96.5%; in [11], 101%; in test [12], 93.9%. For the same compound, the growth is 110% in test [13]; 95.7% in test [15]; 99.7% in test [16]; 111% in [17]; 106% in test [19].

`O=C(O)CCN1CCN(c2cccc(Cl)c2)CC1`: the growth in test [1] was 118%; in test [2], 99.8%; in [3], 107%; in [4] it was 116%; in test [5], 105%; in test [6], 117%. The growth in [7] is 87.4%; in test [8], 89.1%; in test [9], 94.6%; in test [10], 109%; in test [11] it was 100%; in [12] it was 99.8%. The growth was 103% in test [13]; 101% in test [15]; 102% in test [16]; 104% in test [17]; 108% in test [19].

Consider `O=C1NC(=O)C2(CCCC2C(=O)O)N1` (stereo not drawn), for which the growth in test [1] was 120%; in [2], 98%; in test [3] it was 140%; in [4], 105%; in [5] it was 117%; in [6], 109%. The growth in test [7] is 99.8%; in test [8], 101%; in test [9] it was 86.7%; in test [10], 106%; in test [11] it was 99.1%; in test [20] it was 83.4%. For the same compound, the growth in test [13] is 106%; in [14] it was 96.7%; in test [15] it was 92.6%; in [16], 110%; in [17] it was 103%; in test [18], 91.1%. The growth in test [19] is 110%.

With `CCCCCCCC/C=C\CCCCCCCCOc1cccc(CC(=O)NCC[N+]2(C)CCCCC2)c1`, the growth is 84.5% in test [1]; 46.2% in [2]; 79.1% in test [3]; 71.2% in test [4]; -2.16% (active) in test [5]; 61.6% in test [6]. Further, the growth in [7] was 87.5%; in test [8] it was 99.1%; in test [9], 98.5%; in test [10], 84.4%; in test [11] it was 102%; in test [20], 50.7%. The growth in test [13] is 56.7%; in [14] it was 51.6%; in [15], 22.1%; in test [16], 89.4%; in test [17] it was 70.1%; in test [18], 74.5%. Moreover, the growth in test [19] was 98.7%.

Take `N#CC1=C(N)Oc2cc(N)ccc2C1c1ccc(F)cc1` (stereo not drawn): the growth in test [1] is 93.1%; in [2] it was 24.8%; in test [3] it was 71.9%; in [4] it was 83.4%; in [5] it was 74.9%; in test [6], 81.9%. Also, the growth is 72.2% in test [7]; 83.6% in [8]; 95.6% in test [9]; 51.1% in test [10]; 46.9% in test [11]; 46.4% in [12]. Further, the growth in test [13] is 81.1%; in [14] it was 83.4%; in test [15], 90.8%; in [17], 74.7%; in test [18], 78.1%; in test [19], 84.8%.

In the case of `CCOC(=O)c1c(Cl)c2c(n1Cc1ccc(OC)cc1)-c1oncc1CCC2`, the growth in test [1] was 118%; in [2], 92.1%; in test [3] it was 119%; in [4], 77.2%; in test [5], 80.5%; in [6], 95.9%. Also, the growth in test [7] was 99%; in test [8], 93.3%; in test [9], 96.1%; in test [10], 108%; in [11], 83.7%; in test [20], 75%. The growth in test [13] is 89.1%; in test [14], 89.3%; in test [15] it was 58.6%; in [16], 72.1%; in test [17], 73.6%; in test [18], 77.8%. In addition, in test [19], the growth was 101%.

In the case of `Cc1nc2nc(C(F)(F)F)[nH]c2nc1C`, the growth in test [1] was 115%; in test [2], 92.9%; in test [3], 117%; in test [4], 114%; in test [5] it was 106%; in test [6], 102%. Besides, the growth was 78.6% in test [7]; 120% in [8]; 100% in [9]; 105% in [10]; 111% in [11]; 107% in [12]. Besides, the growth was 102% in test [14]; 104% in test [15]; 102% in [17]; 98.6% in test [18]; 102% in [19].

`CN1CCN(c2ccc3nc(-c4ccc5nc(-c6ccc(C(F)(F)F)cc6)[nH]c5c4)[nH]c3c2)CC1`: the growth was 59.2% in test [1]; -34.2% (active) in test [2]; 18% in test [3]; 82% in test [4]; -14.3% (active) in test [5]; 70.8% in [6]. Further, the growth in test [7] is 50.9%; in test [8], 47.2%; in test [9], 87.2%; in test [10] it was 43.8%; in test [11] it was 80.4%; in test [12], 29.2%. Besides, the growth in test [13] is 74.2%; in [14] it was 34.7%; in test [15], 30.2%; in test [16] it was 44.2%; in test [17], 67.5%; in test [18], -85.8% (active). For the same compound, the growth in [19] is 63.2%.

In the case of `O=C1CCC(N2Cc3c(C#CCCCNC(=O)c4cc5c(o4)C(=O)c4ccccc4C5=O)cccc3C2=O)C(=O)N1` (stereo not drawn), the growth was -98.1% (active) in test [1]; 16.2% in test [2]; -97.6% (active) in test [3]; -2.23% (active) in [4]; -15.4% (active) in [5]; -10.1% (active) in test [6]. Also, the growth is -87% (active) in test [7]; -94.2% (active) in test [8]; -79% (active) in [9]; -87.8% (active) in test [10]; 76% in [11]; -98.7% (active) in test [20]. The growth is -8.73% (active) in [13]; -27.7% (active) in [14]; 4.79% (active) in test [15]; -99.2% (active) in test [16]; -84.4% (active) in test [17]; -88.3% (active) in test [18]. In addition, in [19], the growth is -22.9% (active).

Consider `COc1cccc(C2C3=C(COC3=O)N(CCO)c3cc4c(cc32)OCO4)c1` (stereo not drawn), for which the growth in [1] is 0.613% (active); in test [2], 21%; in [3] it was 82.4%; in [4] it was 34.6%; in [5], -14.5% (active); in [6], 38.3%. Also, the growth in test [7] was -13.8% (active); in test [8], -19.1% (active); in test [9] it was 35.5%; in test [10], -24.2% (active); in test [11], 18.2%; in [20], -19.9% (active). The growth is 25.6% in test [13]; 18.2% in test [14]; 32.4% in [15]; 18.3% in [17]; 53.8% in test [18]; 50.5% in test [19].

As for `O=[N+]([O-])c1ccc(C=C2C(Cl)=C(Cl)C(Cl)=C2Cl)cc1`, the growth is 73% in test [1]; 7.31% (active) in [2]; 108% in [3]; 74.8% in test [4]; 0.914% (active) in test [5]; 55.1% in test [6]. For the same compound, the growth in [7] was 86.3%; in test [8], 75.8%; in test [9], 67.7%; in test [10], 36.9%; in test [11] it was 31.4%; in test [20], 81.5%. Further, the growth in test [13] is 80.6%; in test [14], 20.1%; in test [15], 58.5%; in test [16] it was 121%; in test [17], 71.7%; in [19], 107%.

The values above are taken from PubChem BioAssay (NCI).
